# Measurements reported in the supplement of paper PMC6089552.
# Among all 3,200 compounds or so, about 300 (9.4%) showed activity. Shown is part of a subset that was picked to be rich in actives. A number with no mark means an inactive call.
# Test system: A673/TR/shEF
# Assay: cell viability (LOESS-normalised, relative to median of negative controls) (log2 ratio); higher = more viable cells (less compound effect), active = hit call of the paper (over 3 MAD below the median)
# Settings: treatment time: 72 h
# Procedure, shortened: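 A673/TR/shEF Ewing sarcoma cells were plated at 1,500 per well in 384-well plates and cultured with or without doxycycline, added 24 h before compounds, to induce EWS-FLI1 shRNA knockdown. Library compounds at two or more concentrations, alongside DMSO controls, were applied for three days. Cell viability was measured by CellTiter-Glo luminescence on an Envision reader. Readings were LOESS-corrected per plate, divided by the median of negative controls and log2-transformed, and hits were wells lying at least three median absolute deviations from the median of all screened wells.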
# [1] = 0.25 µM, library screen: screen1, EWS-FLI1 expression: high (no doxycycline)
# [2] = 0.25 µM, library screen: screen1, EWS-FLI1 expression: low (doxycycline-induced shRNA knockdown)
# [3] = 2.5 µM, library screen: screen1, EWS-FLI1 expression: high (no doxycycline)
# [4] = 2.5 µM, library screen: screen1, EWS-FLI1 expression: low (doxycycline-induced shRNA knockdown)
structure (smiles),measurement,setting,value
CSc1nc(N)c2ncn(C3OC(COP(=O)(O)OP(=O)(O)O)C(O)C3O)c2n1 (stereo unspecified),cell viability (log2),"0.25 µM, library screen: screen2, EWS-FLI1 expression: high (no doxycycline)",0.0889
same,cell viability (log2),"0.25 µM, library screen: screen2, EWS-FLI1 expression: low (doxycycline-induced shRNA knockdown)",0.0973
same,cell viability (log2),"2.5 µM, library screen: screen2, EWS-FLI1 expression: high (no doxycycline)",0.157
same,cell viability (log2),"2.5 µM, library screen: screen2, EWS-FLI1 expression: low (doxycycline-induced shRNA knockdown)",0.0918
COc1c(CC(=O)c2cc3c(cc2O)OC(C)(C)C(O)C3)ccc2c1C=CC(C)(C)O2 (stereo unspecified),cell viability (log2),[1],0.0608
same,cell viability (log2),[2],-0.00504
same,cell viability (log2),[3],0.0765
same,cell viability (log2),[4],0.0703
COc1cc2c(cc1OC)[C@@H]1C(=O)c3c(cc4c(c3O)C=CC(C)(C)O4)O[C@@H]1CO2,cell viability (log2),[1],-0.0181
same,cell viability (log2),[2],-0.000972
same,cell viability (log2),[3],-0.392 (active)
same,cell viability (log2),[4],-0.0174
COc1ccc2c(c1)O[C@H]1c3ccc(O)cc3OC[C@@H]21,cell viability (log2),[1],0.225
same,cell viability (log2),[2],0.129
same,cell viability (log2),[3],0.184
same,cell viability (log2),[4],0.206
CC(C)(O)[C@H]1CC[C@]2(C)[C@H]3CC[C@@H]4[C@@]5(C)CCCC(C)(C)[C@@H]5[C@@H](O)C[C@@]4(C)[C@]3(C)CC[C@@H]12,cell viability (log2),[1],0.0136
same,cell viability (log2),[2],0.0775
same,cell viability (log2),[3],0.0306
same,cell viability (log2),[4],0.112
C[C@@H]1CC[C@@]23CCC4(C)[C@@](C=CC5[C@@]6(C)CCC(=O)C(C)(C)C6CC[C@]54C)(OC2=O)C3[C@H]1C (stereo partly specified),cell viability (log2),[1],0.12
same,cell viability (log2),[2],0.0225
same,cell viability (log2),[3],0.0629
same,cell viability (log2),[4],0.0141
COc1cc2c(cc1OC)[C@@H]1C(=O)c3c(O)cc4c(c3O[C@@H]1CO2)C=CC(C)(C)O4,cell viability (log2),[1],-0.205 (active)
same,cell viability (log2),[2],-0.261 (active)
same,cell viability (log2),[3],-0.213 (active)
same,cell viability (log2),[4],-0.138
CCN(CCCc1ccccc1)CCCc1ccccc1,cell viability (log2),[1],0.0709
same,cell viability (log2),[2],0.129
same,cell viability (log2),[3],0.11
same,cell viability (log2),[4],0.151
Cc1c(O)c(C(=O)CC(C)C)c2oc3c(C(=O)CC(C)C)c(O)c(C)c(O)c3c2c1O,cell viability (log2),[1],0.0407
same,cell viability (log2),[2],0.0843
same,cell viability (log2),[3],0.0935
same,cell viability (log2),[4],0.0892
CC=C(C)C(=O)OC1[C@@H]2C=C3C4CC(=O)O[C@@H](c5ccoc5)[C@]4(C)CCC3[C@@](C)(C2=O)[C@@H](C(O)C(=O)OC)C1(C)C (stereo partly specified),cell viability (log2),[1],0.075
same,cell viability (log2),[2],-0.00745
same,cell viability (log2),[3],0.149
same,cell viability (log2),[4],0.0968
CC(=O)O[C@@H]1CC[C@@]2(C)C(C[C@@H](OC(C)=O)[C@@]3(C)C4=CC(=O)O[C@@H](c5ccoc5)[C@]4(C)CCC23)C1(C)C (stereo partly specified),cell viability (log2),[1],-0.00795
same,cell viability (log2),[2],0.0487
same,cell viability (log2),[3],0.121
same,cell viability (log2),[4],0.0464
CC(C)=CCC/C(C)=C/CC/C(C)=C/CO,cell viability (log2),[1],0.153
same,cell viability (log2),[2],0.0866
same,cell viability (log2),[3],0.208
same,cell viability (log2),[4],0.106
COc1cc2c(cc1OC)[C@@H]1C(=O)c3ccc4c(c3O[C@@H]1CO2)C=CC(C)(C)O4,cell viability (log2),[1],-0.591 (active)
same,cell viability (log2),[2],-0.253 (active)
same,cell viability (log2),[3],-2.11 (active)
same,cell viability (log2),[4],-0.84 (active)
C=C(C)C1Cc2c(ccc(C(=O)O)c2O)O1 (stereo unspecified),cell viability (log2),[1],0.0493
same,cell viability (log2),[2],-0.00474
same,cell viability (log2),[3],0.106
same,cell viability (log2),[4],0.105
CC(=O)c1c(O)c(C)c(O)c2c1oc1c(C(C)=O)c(O)c(C)c(O)c12,cell viability (log2),[1],0.0278
same,cell viability (log2),[2],-0.0408
same,cell viability (log2),[3],0.0533
same,cell viability (log2),[4],0.172
CN1CCN(c2nc3ccccn3c(=O)c2/C=C2\SC(=S)N(CC3CCCO3)C2=O)CC1 (stereo unspecified),cell viability (log2),[1],0.134
same,cell viability (log2),[2],0.0801
same,cell viability (log2),[3],0.0647
same,cell viability (log2),[4],0.048
CC(=O)O[C@H]1C[C@@H](OC(C)=O)C(C)(C)C2C[C@@H](OC(C)=O)[C@@]3(C)C4=CC(=O)O[C@@H](c5ccoc5)[C@]4(C)CCC3[C@]21C (stereo partly specified),cell viability (log2),[1],0.0506
same,cell viability (log2),[2],0.0595
same,cell viability (log2),[3],-0.853 (active)
same,cell viability (log2),[4],-0.345 (active)
Cc1cc(O)c(C)c2c1C(=O)Oc1c(C)c(O)c(C(=O)O)c(C)c1O2,cell viability (log2),[1],0.09
same,cell viability (log2),[2],0.103
same,cell viability (log2),[3],0.0454
same,cell viability (log2),[4],0.145
COc1ccc2c(c1)O[C@@H]1COc3cc(OC)c(OC)cc3[C@@H]1C2=O,cell viability (log2),[1],-0.0338
same,cell viability (log2),[2],0.0823
same,cell viability (log2),[3],-0.0122
same,cell viability (log2),[4],-0.0233
COc1ccccc1-c1coc2cc(O)ccc2c1=O,cell viability (log2),[1],0.111
same,cell viability (log2),[2],0.0685
same,cell viability (log2),[3],0.111
same,cell viability (log2),[4],-0.0147
COc1cc(C(=O)O)c(O)c2c1OCO2,cell viability (log2),[1],-0.00582
same,cell viability (log2),[2],-0.144
same,cell viability (log2),[3],0.116
same,cell viability (log2),[4],-0.0061
C[C@@H]1C[C@H]2[C@@H]3C[C@H](F)C4=CC(=O)C=C[C@]4(C)[C@@]3(F)[C@@H](O)C[C@]2(C)[C@H]1C(=O)COC(=O)C(C)(C)C,cell viability (log2),[1],0.00935
same,cell viability (log2),[2],-0.0577
same,cell viability (log2),[3],0.0831
same,cell viability (log2),[4],-0.0529
COc1cc(O)c(C(=O)c2ccccc2)c(OC)c1,cell viability (log2),[1],0.0618
same,cell viability (log2),[2],0.0186
same,cell viability (log2),[3],0.0469
same,cell viability (log2),[4],0.0894
OC[C@H]1O[C@@](CO)(O[C@H]2O[C@H](CO)[C@@H](O)[C@H](O)[C@H]2O)[C@@H](O[C@H]2O[C@H](CO)[C@@H](O)[C@H](O)[C@H]2O)[C@@H]1O,cell viability (log2),[1],0.0123
same,cell viability (log2),[2],0.0415
same,cell viability (log2),[3],0.0346
same,cell viability (log2),[4],0.126
COCCOC(=O)C1=C(C)NC(=S)NC1c1ccccc1OC (stereo unspecified),cell viability (log2),[1],0.0949
same,cell viability (log2),[2],0.0382
same,cell viability (log2),[3],0.0563
same,cell viability (log2),[4],0.0651
C=CC(C)(CCC1C(=C)CC(OC(C)=O)C2C(C)(C)CCCC12C)OC(C)=O (stereo unspecified),cell viability (log2),[1],0.025
same,cell viability (log2),[2],0.066
same,cell viability (log2),[3],0.163
same,cell viability (log2),[4],-0.0558
O=C1[C@H](Cc2ccc(O)cc2)N2C(=O)CCN(C(=O)NCc3ccccc3)[C@H]2CN1Cc1cccc2ccccc12,cell viability (log2),"0.103 µM, library screen: screen3, EWS-FLI1 expression: high (no doxycycline)",-0.0101
same,cell viability (log2),"0.103 µM, library screen: screen3, EWS-FLI1 expression: low (doxycycline-induced shRNA knockdown)",0.068
same,cell viability (log2),"0.308 µM, library screen: screen3, EWS-FLI1 expression: high (no doxycycline)",0.0453
same,cell viability (log2),"0.308 µM, library screen: screen3, EWS-FLI1 expression: low (doxycycline-induced shRNA knockdown)",0.0327
same,cell viability (log2),"0.926 µM, library screen: screen3, EWS-FLI1 expression: high (no doxycycline)",0.0157
same,cell viability (log2),"0.926 µM, library screen: screen3, EWS-FLI1 expression: low (doxycycline-induced shRNA knockdown)",0.0736
same,cell viability (log2),"2.8 µM, library screen: screen3, EWS-FLI1 expression: high (no doxycycline)",0.0365
same,cell viability (log2),"2.8 µM, library screen: screen3, EWS-FLI1 expression: low (doxycycline-induced shRNA knockdown)",0.0441
same,cell viability (log2),"8.3 µM, library screen: screen3, EWS-FLI1 expression: high (no doxycycline)",-0.0756
same,cell viability (log2),"8.3 µM, library screen: screen3, EWS-FLI1 expression: low (doxycycline-induced shRNA knockdown)",-0.205
same,cell viability (log2),"25 µM, library screen: screen3, EWS-FLI1 expression: high (no doxycycline)",-1.07 (active)
same,cell viability (log2),"25 µM, library screen: screen3, EWS-FLI1 expression: low (doxycycline-induced shRNA knockdown)",-1.18 (active)
